{"source": "PubChem BioAssay", "note": "Activity calls are given as the source filed them.", "data": [{"molecular_target": "Dihydroorotate dehydrogenase (quinone), mitochondrial (Plasmodium falciparum (isolate 3D7)) (UniProt Q08210)", "sequence (Q08210 whole entry, looked up)": "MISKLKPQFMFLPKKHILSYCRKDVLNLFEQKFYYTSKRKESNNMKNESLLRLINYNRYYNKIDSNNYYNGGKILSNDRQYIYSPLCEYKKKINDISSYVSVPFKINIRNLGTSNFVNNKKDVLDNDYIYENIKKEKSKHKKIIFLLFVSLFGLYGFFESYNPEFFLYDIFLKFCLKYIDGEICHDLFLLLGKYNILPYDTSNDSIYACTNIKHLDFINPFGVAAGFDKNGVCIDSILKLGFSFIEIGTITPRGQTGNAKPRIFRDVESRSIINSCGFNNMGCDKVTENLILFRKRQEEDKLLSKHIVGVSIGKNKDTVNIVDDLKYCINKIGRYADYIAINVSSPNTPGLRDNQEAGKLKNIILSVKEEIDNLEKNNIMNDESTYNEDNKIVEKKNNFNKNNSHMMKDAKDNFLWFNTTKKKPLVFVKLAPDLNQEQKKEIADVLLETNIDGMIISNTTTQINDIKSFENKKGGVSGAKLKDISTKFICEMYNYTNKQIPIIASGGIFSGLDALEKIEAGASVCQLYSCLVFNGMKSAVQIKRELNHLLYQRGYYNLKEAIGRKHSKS", "experiment": "inhibition of P. falciparum DHODH – biochemical, C-terminal His tag, absorbance 600 nm, primary screen (AID 1175);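 further: recombinant parasite enzyme with a five histidine tag at its C terminus; test concentration not given here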", "conditions": "PfDHODH enzyme, DCIP absorbance 600 nm; higher = more signal, called active from +8 up or from −8 down", "values": [{"smiles": "C=CCN1C(=O)[C@@]2(Cc3ccccc31)N=C(c1ccc(OCCCO)cc1)O[C@H]2c1ccccc1", "composite z-score": "0.161 (inactive)"}, {"smiles": "CC(C)C(O)C1C=CC2C(=O)N(c3ccccc3)C(=O)C2N1Nc1ccc([N+](=O)[O-])cc1", "note": "(stereo not drawn)", "composite z-score": "-0.0755 (inactive)"}, {"smiles": "COC(=O)[C@H](Cc1ccccc1)N[C@@H](/C=C/C1CC1)[C@H](O)Cc1ccccc1", "composite z-score": "0.342 (inactive)"}, {"smiles": "O=C1O[C@H](c2ccccc2)[C@H](c2ccccc2)N2[C@H]1[C@@H](C(=O)N1CCCCCCC1)[C@]1(C(=O)Nc3ccc(C#CC4=CCCCC4)cc31)[C@H]2c1ccc(OCCO)cc1", "composite z-score": "-0.585 (inactive)"}, {"smiles": "CCOC(=O)C[C@H]1[C@H](OC(=O)c2ccc(C(=O)c3ccccc3)cc2)[C@@H](NC(=O)c2ccccc2)c2cc(OCCCO)ccc2N1C(=O)Cc1ccc(OC)cc1", "composite z-score": "0.107 (inactive)"}, {"smiles": "COc1ccc([Si](C)(C)[C@H]2[C@H](CCO)O[C@@]3(C(=O)N(Cc4ccc(N(C=O)c5ccccc5)cc4)c4ccccc43)[C@@H]2C)cc1", "composite z-score": "0.041 (inactive)"}, {"smiles": "CC(C)c1ccc(NN2C(C(O)c3ccc(B(O)O)cc3)C=CC3C(=O)N(c4ccccc4)C(=O)C32)cc1", "note": "(stereo not drawn)", "composite z-score": "-0.388 (inactive)"}, {"smiles": "COc1ccc(CCNC(=O)[C@@]2(Sc3ccc(C)cc3)CC(=O)N(C3Cc4ccccc4C3)[C@@H]2c2ccc(CO)cc2I)cc1", "composite z-score": "0.371 (inactive)"}, {"smiles": "COCCOC(=O)N1C(=O)[C@@]2(c3ccccc31)[C@H](c1ccc(O)cc1)N1[C@H](c3ccccc3)[C@H](c3ccccc3)OC(=O)[C@H]1[C@@H]2C(=O)Nc1nc2ccccc2s1", "composite z-score": "0.553 (inactive)"}, {"smiles": "C=C(C(=O)CC[C@@H](OC(=O)c1cccnc1)c1ccccc1OCCO)C(C)C", "composite z-score": "-0.0125 (inactive)"}, {"smiles": "NCCCCCNC(=O)[C@@H]1C[C@@H]2C(=O)N[C@@H](Cc3ccccc3)C(=O)N2[C@@H]1c1ccc(O)cc1", "composite z-score": "-0.0741 (inactive)"}, {"smiles": "CCCCCCc1nc(-c2ccc(OC)nc2)cc2c1[Si](C(C)C)(C(C)C)O[C@H]2c1ccccc1", "composite z-score": "-0.0348 (inactive)"}, {"smiles": "C[N+](C)(C)CCCCNC(=O)[C@@H]1C[C@@H]2C(=O)N[C@@H](Cc3ccccc3)C(=O)N2[C@@H]1c1cccc(OCCO)c1", "composite z-score": "-24.9 (active)"}, {"smiles": "COc1cc2c(cc1O)C(c1cccs1)N(C)CC2", "note": "(stereo not drawn)", "composite z-score": "-8.08 (active)"}, {"smiles": "C[C@@]1([C@@H](NC(=O)c2ccc(-c3ccccc3)cc2)c2ccc(Cl)cc2)C[C@H]1C1CCCCC1", "composite z-score": "-0.0475 (inactive)"}, {"smiles": "Cc1ccc(S[C@]2(C(=O)O)CC(=O)N(C(C)C)[C@@H]2c2ccc(CO)cc2I)cc1", "composite z-score": "-1.12 (inactive)"}, {"smiles": "CN1C(=O)C2C=CC(C(O)C3CC=CCC3)N(N(c3ccccc3)c3ccccc3)C2C1=O", "note": "(stereo not drawn)", "composite z-score": "-0.0647 (inactive)"}, {"smiles": "O=C1NC(=O)C2C1C=CC(C(O)c1cccs1)N2Nc1ccc(Cl)cc1Cl", "note": "(stereo not drawn)", "composite z-score": "0.572 (inactive)"}, {"smiles": "C=CCC(OC(C)=O)[C@@H]1[C@@H](N(Cc2ccc(-c3ccccc3)cc2)C(=O)Cc2ccc(OC)cc2)c2cc(OCCCO)ccc2N1C(=O)Cc1ccc2ccccc2c1", "note": "(stereo partly drawn)", "composite z-score": "0.0513 (inactive)"}, {"smiles": "CC(C)C[C@@H]1NC(=O)[C@@H]2C[C@H](C(=O)NCc3ccc(F)cc3)[C@H](c3cccc(OCCO)c3)N2C1=O", "composite z-score": "-1.26 (inactive)"}, {"smiles": "C=CCC(OC(C)=O)[C@@H]1[C@@H](N(Cc2ccc(-c3ccccc3)cc2)C(=O)c2cccc3ccccc23)c2cc(OCCCO)ccc2N1C(=O)c1ccc(-c2ccccc2)cc1", "note": "(stereo partly drawn)", "composite z-score": "-0.0355 (inactive)"}, {"smiles": "CCCC[C@H]1OB(O)C[C@H]2C1=C(COC)Cn1c(=O)n(-c3ccccc3)c(=O)n12", "composite z-score": "-0.485 (inactive)"}, {"smiles": "O=C1NC(=O)C2C1C=CC(C(O)c1cc(C(F)(F)F)cc(C(F)(F)F)c1)N2Nc1ccccn1", "note": "(stereo not drawn)", "composite z-score": "-1.14 (inactive)"}, {"smiles": "CC1CC/C=C\\[C@H]2OC34C=CCN(Cc5ccccc5)C(=O)[C@H]3N(CCCO)C(=O)[C@@H]4C2C(=O)O1", "note": "(stereo partly drawn)", "composite z-score": "-0.311 (inactive)"}, {"smiles": "C=C(CC1([C@@H](NP(=O)(c2ccccc2)c2ccccc2)[C@H]2C[C@@H]2CCCC)CC1)c1ccccc1", "composite z-score": "-0.424 (inactive)"}, {"smiles": "CC(C)N1C(=O)c2ccccc2[C@](C)(C(=O)NCCN2CCOCC2)[C@@H]1c1ccc(CO)cc1", "composite z-score": "1.11 (inactive)"}, {"smiles": "[N-]=[N+]=NCc1ccccc1[C@@H]1OC(c2ccc(OCCCO)cc2)=N[C@]1(Cc1ccccc1)C(=O)NCC(O)CO", "note": "(stereo partly drawn)", "composite z-score": "-0.0408 (inactive)"}, {"smiles": "Cc1ccc(S[C@]2(C(=O)NCCCN(C)C)CC(=O)N(Cc3ccccc3C(F)(F)F)[C@@H]2c2ccc(CO)cc2)cc1", "composite z-score": "-0.0819 (inactive)"}]}]}
